Compounds without any hit were thinned out: in the full panel of roughly 83,000, 20% have a hit.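 Method: cells in 96-well plates; compound added at one concentration; 48 h incubation; percent growth measured; values under 10 scored active.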 Unmarked numbers belong to inactive results. Activity calls are given as the source filed them.
Columns and labels:
Assay in all cases: NCI-60 one-dose screen, 48 h (100 = growth as untreated, 0 = no growth, -100 = all killed)
Details in all cases: 10 µM unless noted
[1] = system: SR leukemia
[2] = system: RPMI-8226 leukemia
[3] = system: OVCAR-8 ovarian
[4] = system: OVCAR-5 ovarian
[5] = system: OVCAR-4 ovarian
[6] = system: SK-OV-3 ovarian
[7] = system: IGROV1 ovarian
[8] = system: OVCAR-3 ovarian
[9] = system: HS 578T breast
[10] = system: NCI/ADR-RES ovarian

| Compound | growth [1] | growth [2] | growth [3] | growth [4] | growth [5] | growth [6] | growth [7] | growth [8] | growth [9] | growth [10] [%] |
| --- | --- | --- | --- | --- | --- | --- | --- | --- | --- | --- |
| C#CCn1c(-c2cc(OC)c(OC)cc2Br)nc(-c2ccccc2)c1-c1ccccc1 | 16.4% | 48.9% | 57.4% | 77.5% | 63.2% | 16% | 40.9% | 9.74% (active) | 66.8% | 10.2 |
| CN[C@@H](CCCNC(N)=NC/C=C(/C)CCC=C(C)C)C(=O)N(C)[C@@H](CCCNC(N)=NCC=C(C)C)C(=O)N[C@H](C)[C@H](OS(=O)(=O)O)c1ccc(OS(=O)(=O)O)c(COS(=O)(=O)O)c1 | 114% | 92.9% | 98.4% | 113% | 120% | 110% | 110% | 107% | 97.3% | 105 |
| Cc1ccc2c(c1)Nc1ccc(C)cc1C2(C)C | 88.3% | 85.4% | 103% | 105% | 92.3% | 82.2% | 106% | 97.7% | 113% | 105 |
| CCCC(C)(C)COC(=O)c1cccc(N)c1 | 92.8% | 108% | 84.2% | 114% | 117% | 94.1% | 103% | 102% | 99.3% | 102 |
| S=C=NP1(N=C=S)=NP(N=C=S)(N=C=S)=NP(N=C=S)(N=C=S)=NP(N=C=S)(N=C=S)=N1 (stereo unspecified) | 88.8% | 103% | 95.6% | 107% | 96.7% | 84.3% | 97.9% | 112% | 98.5% |  |
| COc1cccc(-c2nc3sccn3c2-c2ccnc(NCCNC(=O)c3ccccc3)n2)c1 | 79.8% | 41.6% | 62.5% | 99.1% | 109% | 88.5% | 69.2% | 89.1% |  |  |
| CC(=O)N[C@@H](CNC(=O)c1cc(NC(=O)c2cc(NC(=O)c3cc(NC(=O)c4nccn4C)cn3C)cn2C)cn1C)CC(=O)Nc1cn(C)c(C(=O)Nc2cc(C(=O)Nc3cc(C(=O)Nc4cc(C(=O)NCCCN(C)CCCNC(=O)c5cccc(C(=O)O)c5)n(C)c4)n(C)c3)n(C)c2)n1 | 77.2% | 105% | 96% | 121% | 64% | 115% | 113% | 102% |  |  |
| C=C1C(=O)O[C@H]2[C@H]1CC/C(COC(=O)c1ccc3ccccc3c1)=C\CC[C@@]1(C)O[C@@H]21 | -19.4% (active) | -39.3% (active) | -21.4% (active) | -52.9% (active) | -36.7% (active) | 82.6% | -75.1% (active) | -93.1% (active) | 3.13% (active) |  |
| O=C(Nc1cccc(-n2ccc3c(NC(=O)c4ccccc4)nccc32)c1)Nc1cc(C(F)(F)F)cc(C(F)(F)F)c1 | -14.9% (active) | -30.6% (active) | -32.1% (active) | 28% | 43.9% | 13.5% | 6.92% (active) | -26.9% (active) |  |  |
| COc1cc2c(cc1OC)-c1c(oc3c4c(ccc3c1=O)OC(C)(C)C=C4)CO2 | 42.6% | 49.3% | 67.7% | 89.3% | 41.8% | 77.6% | 85% | 63.7% | 99.8% | 65.8 |
| COc1cc(NC(=O)c2cc(OC)c3ccn(C)c3c2)cc2c1C[C@]1(C)CC[C@@H](O)C(C)(C)[C@H]1O2 | 19.2% | -16.6% (active) | 75.8% | 81.4% | 84.6% | 53% | 68% | 80.7% | 10.2% | 82.6 |
| O=C(Nc1ccc(Cl)c(Cl)c1)Nc1ccc(Cl)c([N+](=O)[O-])c1 | -25.2% (active) | -36.2% (active) | 10.9% | 11.9% | 27.1% | -11.7% (active) | 15.8% | 6.38% (active) | 7.04% (active) |  |
| Cc1ccc(/C=C2/C(=O)Nc3cc(Cl)c(-c4csc(N)n4)cc32)cc1 | 23.9% | 50% | 82.6% | 102% | 68.7% | 77.7% | 59.7% | 59.8% | 63.7% |  |
| CC(C)CNCC(O)COc1ccc(C(C)(C)c2ccc(OCC(O)CNCC(C)C)cc2)cc1 (stereo unspecified) | -38.7% (active) | -9.88% (active) | 53.4% | 80.8% | 81% | 86.9% | 47.4% | 44.5% | 65.4% |  |
| COc1ccc(-c2c(NC(=O)Nc3ccc(Cl)c(C(F)(F)F)c3)cnn2-c2ccc(S(N)(=O)=O)cc2)cc1 | 7.38% (active) | 19.9% | 28.5% | 60.6% | 32.8% | 68.4% | 33.1% | 25.4% | 49.6% | 89.9 |
| COc1ccc(Cl)cc1NC(=O)c1cc2c([nH]1)-c1nc(NC(=O)C(C)C)sc1CC2 | 77.9% | 93.7% | 107% | 128% | 109% | 78.1% | 77.1% | 103% |  |  |
| CC(C)(C)C(=O)Nc1nc2c(s1)CCc1ccn(S(=O)(=O)c3ccccc3)c1-2 | 83.1% | 78.6% | 100% | 97.7% | 95.2% | 96.1% | 97.3% | 95.3% | 98.6% |  |
| O=S(=O)(CCN1CCOCC1)Nc1cc(-c2ccc3ncnc(Nc4ccc(F)c(Cl)c4)c3c2)cnc1Cl | 18.8% | 9.83% (active) | 16.1% | 12.1% | 11.5% | -25.4% (active) | -24.1% (active) | -8.19% (active) | -18.3% (active) |  |
| O=c1c2ccccc2[nH]n1Cc1ccc2c(c1)OCO2 | 115% | 90.5% | 104% | 95.7% | 105% | 112% | 111% | 104% | 103% |  |
| O=S(=O)(O)c1ccc(F)cc1 | 101% | 100% | 116% | 111% | 105% | 102% | 98.8% | 106% | 102% | 104 |
| CC(C)C(=O)Nc1nc2c(s1)CCCc1ccn(S(=O)(=O)c3ccccc3)c1-2 | 84.3% | 87.5% | 101% | 99.2% | 104% | 87.4% | 107% | 107% | 101% | 94.2 |
| c1ccc(-c2nc3sc(C(c4ccccc4)c4ccccc4)nn3c2-c2ccccc2)cc1 | 80.6% | 108% | 104% | 103% | 103% | 94.7% | 86.4% | 100% | 106% | 95.3 |
| C[C@]12CC[C@@H]3c4ccc(O)c(N)c4CC[C@H]3[C@@H]1CC[C@@H]2O | 98.1% | 85.5% | 104% | 117% | 110% | 128% | 136% | 100% | 99.2% |  |
| Nc1ncnc2c1c(-c1ccc(Oc3ccccc3)cc1)nn2C[C@@H]1SSC[C@H]1O | 4.41% (active) | 50.9% | 33.3% | 80.8% | 50.2% | -8.06% (active) | -10.3% (active) | 18.3% | 16.9% |  |
| COc1ccc(Cl)cc1NC(=O)c1cc2c(n1C)-c1nc(NC(=O)C(C)C)sc1CC2 | 79.1% | 82.7% | 81.8% | 108% | 66% | 82.9% | 104% | 111% |  |  |
| COc1ccc(C(=O)Cn2cnc3c(Nc4cc(C(=O)Nc5ccc(N6CCN(CCO)CC6)cc5)ccc4C)ncnc32)cc1 | 83.7% | 96.7% | 104% | 104% | 106% | 99.2% | 110% | 100% | 97.7% | 104 |
| Nc1ncnc2c1ccn2-c1cccc(NC(=O)c2cccc(C(F)(F)F)c2)c1 | 54.6% | 52.9% | 78% | 81.4% | 68.7% | 93.3% | 87.5% | 80% |  |  |
| O=C(Nc1ccc(-n2ccc3c(NC(=O)c4ccccc4)nccc32)cc1)c1ccc(Cl)c(C(F)(F)F)c1 | -28.7% (active) | -17.3% (active) | 23% | 62.9% | 88.5% | 53.9% | 36% | 22.9% |  |  |

Source: PubChem BioAssay (NCI)
